Data on 15 compounds can be found in PubChem BioAssay AID651947 (Broad Institute, 2012).

Each structure is given as a SMILES string. Measured potencies and affinities stand elsewhere. Results filed as inconclusive are left out. Unmarked numbers belong to inactive results.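 The calls were made as follows: active = luminescence drop in HepG2 cells whose fitted half-effect dose is at most twice the top valid dose; inconclusive = flat curve with 30 to 70% signal loss, or unreliable fit; inactive = the rest.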

The experiment in a line: cytotoxicity in HepG2 cells, dose response, cytotoxicity control, cell-based, plate reader, dry powder (AID 651947). Particulars: HepG2 viability, ATP luminescence (CellTiter-Glo), 48 h, hits give low values; at 26 µM unless noted.
Turning to `Fc1ccc(-c2nnc(SCc3cn(Cc4ccccc4)nn3)o2)cc1`, the max activity was 22.1% [at 3 µM].

`c1ccc(-n2cc(CSc3nnc(C4CCC4)o3)nn2)cc1`: the max activity is -30.4% [at 12 µM]. Regarding `FC(F)(F)c1ccc(-c2nnc(SCc3ccccc3)o2)cc1`, the max activity is 17.4% [at 3 µM].

`c1ccc(-c2nnc(SCc3cscn3)o2)cc1`: the max activity was -61.2% [at 12 µM]. On to `c1ccc(CCc2nnc(-c3ccccc3)o2)cc1`, for which the max activity was 27.6%. Turning to `Fc1ccc(Cn2cc(CSc3nnc(C4CCC4)o3)nn2)cc1`, the max activity is -41.8% [at 0.38 µM]. On to `Fc1cccc(CSc2nnc(-c3ccccc3)o2)c1`, for which the max activity is -9.21% [at 12 µM]. Turning to `CS(=O)(=O)c1cccc(-c2nnc(SCc3ccccc3)o2)c1`, the max activity is 26.3% [at 0.8 µM]. With `Clc1cccc(-c2nnc(SCc3ccccc3)o2)c1`, the max activity is -48.3% [at 3 µM]. Turning to `Fc1ccc(-c2nnc(SCc3cn(-c4ccccc4)nn3)o2)cc1`, the max activity was -8.15%.

For the compound `FC(F)(F)c1cccc(CSc2nnc(-c3ccccc3)o2)c1`, the max activity is -34.6% [at 1.6 µM]. Turning to `Fc1ccc(CSc2nnc(-c3ccc(Cl)cc3)o2)cc1`, the max activity was -47.5% [at 12 µM]. Regarding `c1ccc(COc2nnc(-c3ccccc3)o2)cc1`, the max activity is -50.7% [at 1.6 µM]. Then `c1ccc(-c2nnc(SCc3ncco3)o2)cc1`, with 8.06% [at 0.195 µM].

As for `c1ccc(-c2nnc(SCCN3CCOCC3)o2)cc1`, the max activity is -7.63% [at 0.38 µM].
